High-throughput results deposited in PubChem BioAssay by several laboratories.
CYP2C9 act: CYP2C9 (human) activation; P11712; recombinant CYP2C9, luciferin-H conversion, luminescence; stronger effect = higher value; factor 1 = untreated enzyme, 0 = blocked; activation factor at 5 µM; 96,000 tested, 1.4% active;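 active = activation factor of 2 or more for CYP2C9 at a 5 µM dose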;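 note: 0 = sulfaphenazole-blocked wells and 1 = vehicle-only wells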
Target sequence (P11712 whole entry, looked up): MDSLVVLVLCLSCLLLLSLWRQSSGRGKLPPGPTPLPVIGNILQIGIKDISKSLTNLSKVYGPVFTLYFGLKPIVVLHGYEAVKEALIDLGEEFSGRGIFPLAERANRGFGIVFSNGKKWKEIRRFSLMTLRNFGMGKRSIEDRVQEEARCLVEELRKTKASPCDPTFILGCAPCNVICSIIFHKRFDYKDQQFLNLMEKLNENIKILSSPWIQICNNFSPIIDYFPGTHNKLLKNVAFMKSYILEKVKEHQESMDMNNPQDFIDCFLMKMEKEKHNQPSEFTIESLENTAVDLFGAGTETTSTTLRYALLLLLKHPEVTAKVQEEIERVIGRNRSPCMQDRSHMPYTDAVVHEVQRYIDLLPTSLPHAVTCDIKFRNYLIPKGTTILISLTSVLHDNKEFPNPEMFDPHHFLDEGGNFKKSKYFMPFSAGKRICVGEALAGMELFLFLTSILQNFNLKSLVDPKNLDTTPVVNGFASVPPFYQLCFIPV
CYP2C19 inh: blocks human cytochrome P450 2C19; P33261; CYP2C19 Supersomes, luciferin-H EGE luminescence, 30 min; inhibition, % at 5 µM; 96,000 tested, 21% active; AID 778;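 active = CYP2C19 inhibition above a set limit at 5 µM in the primary screen, cut at about 50% in these data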;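 note: plate controls were negative control wells for no effect and 2.5 mM tranylcypromine positive control for full effect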
Cav32 inh: blocks human Cav3.2 T-type calcium channel. Cav3.2-expressing cells, Fluo-4 calcium fluorescence FDSS; stronger effect = lower value. O95180. 100,000 tested, 4% active. B-score at 10 µM. AID 449739;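 active = single-dose well whose peak fluorescence ratio is a statistical outlier from its plate by either plate-standardised score or position-corrected B-score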
CYP2C19 activ: cytochrome P450 2C19 (human) activation; P33261; recombinant CYP2C19, luciferin-H EGE luminescence; stronger effect = higher value; 0 = fully inhibited enzyme, 1 = untreated enzyme; activation factor at 5 µM; 96,000 tested, under 10 active; AID 1025;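 active = activation factor of at least 2 at 5 µM in the primary screen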;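 note: 0 = wells with 2.5 mM tranylcypromine and 1 = vehicle-only wells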
CYP2C9 inh: human CYP2C9 inhibition | CYP2C9 Supersomes, luciferin-H conversion, luminescence | inhibition, % at 5 µM | 96,000 tested, 20% active;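 active = blocking of liver enzyme CYP2C9 beyond about 50% at 5 µM, limit read from the data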
Starred values were filed as active, the others as inactive; nt = no result given. Rows were chosen to be rich in hits. Some 27% of all compounds tested hit in one or more screens of this group.

SMILES	CYP2C9 act	CYP2C19 inh	Cav32 inh	CYP2C19 activ	CYP2C9 inh
CCOC(=O)c1c(C)[nH]c(C)c1C(=O)CSc1nc(N)cc(=O)[nH]1	0.5	24	nt	0.8	50
CC1(C)Cc2c(c(-c3ccccc3Cl)[nH]c(=O)c2C#N)CO1	1	92*	1.1	0.1	4
CCNC(=O)c1oc2c(c1C)C(=O)CC(C)(C)C2	0.9	12	0.52	0.9	13
CC(CCc1ccc(O)cc1)N(C)CCc1ccccc1 (configuration not stated)	1.2	8	-0.43	0.9	-21
CCc1[nH]c(=O)c(C#N)c2c1CSC(C)(C)C2	nt	nt	0.85	nt	nt
O=C(CSCc1ccc(F)cc1)Nc1nc2c(s1)CCCC2	0.6	30	-6.6*	0.7	41
Cc1ccc(CN(CC(=O)NCCc2ccccc2)C(=O)CCCC(=O)Nc2cc(C)on2)cc1	0.4	60*	-0.65	0.4	62*
COC(=O)N/N=C(\C)c1ccccc1Br	1.1	29	0.23	0.7	-5
N#CNC1=NCN(Cc2ccccc2)CN1	1.1	-8	-1.2	1.1	-12
CCOC(=O)N1CCN(C(=O)c2ccc(N(Cc3ccc(C)cc3)S(C)(=O)=O)cc2)CC1	0.1	65*	-0.42	0.3	86*
Clc1ccc(OCc2nc(-c3ccncc3)no2)c(Cl)c1	0.1	96*	-1.4	0	95*
CCOC(=O)CSc1n[nH]c(-c2cccnc2)n1	1.1	-13	nt	1.1	-14
COC(=O)C1=C(C)N(CC(C)C)C(=O)/C1=C\c1cccs1	0.7	31	0.22	0.7	28
COc1ccc(Cc2nc(-c3cccc(C)c3)no2)cc1	1	-3	-0.66	1	-5
CC(=O)C1=C(C)Nc2ncnn2C1c1cccc(OCc2ccccc2)c1 (configuration not stated)	1.1	11	0.73	0.9	-13
CCC(c1nnc(SCC(=O)Nc2nnc(-c3ccccc3)o2)n1Cc1ccccc1)N(C)C (configuration not stated)	1.1	-3	0.9	1	-5
CCOc1ccc(-c2cc(CCCC(=O)NCc3ccc(C)cc3)no2)cc1	0.5	36	nt	0.6	53*
Cc1ccccc1Nc1nc(N)nc(CSc2nnnn2-c2ccccc2)n1	0.2	88*	-0.0064	0.1	82*
Cc1occc1C(=O)NNC(=O)C(c1ccccc1)c1ccccc1	0.6	20	0.12	0.8	41
O=C(NCc1cccc(Br)c1)C1CC2Cn3c(nc4ccccc43)C2N1c1ccccc1 (configuration not stated)	nt	nt	-0.33	nt	nt
C=CCn1c(Cc2cccs2)nnc1SCC(=O)c1ccc(F)cc1	0.4	93*	-1.6	0.1	56*
O=C1CS/C(=C\S(=O)(=O)c2ccc(Cl)cc2)N1	0.4	26	0.13	0.7	57*
COc1ccc2c(CCNC(=O)c3ccco3)c[nH]c2c1	0.6	79*	nt	0.2	39
CC(C)NC(=O)CSc1nc2ccccc2n1CC(=O)N1CCc2ccccc21	0.1	72*	0.22	0.3	95*
Cc1cc(=O)n2[nH]c(SCc3ccccc3)nc2n1	0.8	2	0.27	1	22
SMILES	CYP2C9 act	CYP2C19 inh	Cav32 inh	CYP2C19 activ	CYP2C9 inh
CCOc1ccc2ccccc2c1/C=N/n1cncn1	0.4	49	0.39	0.5	58*
Cc1ccc2cc(C(c3nnnn3C3CCCC3)N3CCN(c4ccccc4)CC3)c(=O)[nH]c2c1 (configuration not stated)	0.6	4	-6.1*	1	40
CC(C)NC(=O)C1(c2ccccc2)CCOCC1	1.2	1	-0.01	1	-17
COc1ccc(N(C)S(=O)(=O)c2ccc3c(c2)CCC(=O)N3)cc1	0.7	22	0.58	0.8	31
CC(C)Cn1c(-c2ccc(F)cc2)n[nH]c1=S	0.8	86*	-0.0051	0.1	19
O=S(=O)(c1ccc2c(c1)OCCO2)N1CCN(Cc2ccccc2)CC1	1.4	82*	-0.69	0.2	-40
COc1cc2c(cc1OC)CN(CC(=O)NC(=O)NCc1ccco1)CC2	1	-1	0.24	1	-1
O=C(CCCCCN1C(=O)c2ccccc2C1=O)Nc1nccs1	0.4	6	0.039	0.9	56*
C/C(N)=C(/C#N)C(=O)COC(=O)COc1ccc(Cl)cc1C	1	21	0.53	0.8	4
CCOc1ccc(N(CC(=O)NCc2ccc(F)cc2)S(=O)(=O)c2c(C)noc2C)cc1	1	34	-0.61	0.7	-2
Oc1ccc(C2Nc3cccc4cccc(c34)N2)c(O)c1	nt	66*	0.51	0.3	nt
COCCOC(=O)c1c(C)oc2ccc(OC(=O)c3ccc4c(c3)OCO4)cc12	0.1	-10	-0.69	1.1	87*
Cc1ccc(CNC(=O)Cn2c(=O)oc3ccccc32)o1	1	24	0.15	0.8	0
Cc1cccc(NC(=O)Cn2c(C)c(C#N)c3ccccc32)c1C	0.1	87*	-1.4	0.1	87*
COc1ccc(NC(=O)Cc2nc3ccccc3[nH]2)cc1	0.7	67*	0.68	0.3	26
Cc1ccc(NCc2nnc(SCC(=O)Nc3ncc(C)s3)n2CC2CCCO2)c(C)c1 (configuration not stated)	0.7	27	-4.5*	0.7	25
COc1ccc2c(c1OC)C(=O)N1N=C(c3ccc(O)cc3)CC21 (configuration not stated)	2.4*	0	0.1	1	-144
Nc1c(Nc2ccccc2)c2ccccc2oc1=O	0.2	95*	-0.12	0.1	80*
Nc1cc(-c2ccccc2)nn1Cc1ccc(Cl)cc1	0.2	93*	-5.8*	0.1	75*
CCN(c1ccc(NC(=O)CSc2nnc3nc(C)cc(C)n23)cc1)C(C)C	0.9	10	0.017	0.9	11
Cc1cc(Br)cc2c(C(=O)Nc3c(C)n(C)n(-c4ccccc4)c3=O)cc(-c3cccs3)nc12	0.2	38	-3.9	0.6	76*
Nc1nc(CSc2nnnn2-c2ccc(Cl)cc2)nc(N2CCOCC2)n1	1	-1	0.6	1	2
Cc1cc(-c2nnco2)c(C)n1-c1ccc(F)cc1	0.9	58*	-1.7	0.4	10
CC(C)CNS(=O)(=O)c1ccc(CCC(=O)Nc2ccc3c(c2)OCO3)cc1	0.6	5	0.47	1	38
Cc1ccc(S(=O)(=O)/C(C#N)=C/c2c(N3CCC(C(N)=O)CC3)nc3c(C)cccn3c2=O)cc1	0.2	33	1.7	0.7	80*
CC1(C)CC(=O)C=C(Nc2ccc(Br)cn2)C1	1	15	0.00058	0.8	-1
Cn1c(C(=O)NCC2CCCO2)cc2oc3ccccc3c21 (configuration not stated)	0.2	72*	-1.4	0.3	81*
CC1(C)CC(=O)C=C(NCCc2ccc(S(N)(=O)=O)cc2)C1	1.1	1	1.1	1	-9
CCCCOc1ccc(C(=O)N2CCC(C)CC2)cc1	0.5	70*	-2	0.3	54*
O=C(c1ccc2snnc2c1)N1CCOCC1	1.1	30	-0.54	0.7	-6
